# The whole screen tested about 320,000 compounds, of which about 200 (0.062%) were called active. About 6% were inconclusive and are not listed. Shown is part of a subset that was picked to be rich in actives. Unmarked numbers belong to inactive results. Calls follow the shape of the dose curve; as a rule, active = well fitted activation curve with a large enough effect; inconclusive = small, poorly fitted or top-dose-only effect; inactive = no such curve, though single readings can be large or run the other way.
# Assay: qHTS assay for re-activators of p53 using a Luc reporter; also: nearly all actives have a fitted effect of over 45% in size; as to activity change, positive = activation: % of control where 0% means no effect
# Details: H1299 p53-A138V BP100-luciferase reporter, luminescence, 24 h; series mostly up to 92.2 µM; activity change, positive = activation: at the top concentration
# Description: The p53 tumor suppressor plays a key role in suppression of tumorigenesis and in human carcinogenesis. It is frequently found inactivated in human cancers, mainly by point mutation. These point mutations are found in a wide variety of human cancers and a majority of them affect the DNA binding domain of the protein. The point mutations either alter native p53 conformation or abolish DNA contact. Additionally, cancer cells with p53 mutations are more resistant to chemo-radiation therapies. In order to find activators to reactivate this important protein, a cell-based screen for p53-dependent luciferase-reporter expression was developed. A p53-null H1299 lung cancer cell line was stably co-transfected with a temperature sensitive p53 mutant, p53-A138V, and a p53-responsive BP100-luciferase reporter. This cell model has previously been characterized in a gene chip profiling experiment for p53 activation. By lowering the culture temperature from 37 deg C (mutant p53 conformation) to 32 deg C (w.t. p53 conformation), a 30-60 fold increase in activation of luciferase activity is observed. At assay temperate, 37 deg C, basal reporter expression is very low and after the addition of detection reagent, a luminescent read-out is carried out. NIH Chemical Genomics Center [NCGC] NIH Molecular Libraries Probe Production Centers Network [MLPCN] MLPCN Grant: DA031088-01A1 Assay Provider (PI): Yi Sung, University of Michigan at Ann Arbor
# 5ul of 1000 cells per well are dispensed in all wells except column 4, into white solid-bottom TC-treated Kalypsys plates. The cells are kept in Opti-MEM and supplemented with 10% FBS and dispensed using a Multidrop (Thermo). Then using the Kalypsys pin-tool, 23nl of compounds are pinned. The compounds are starting concentration at 10mM, with 1:5 dilution, 4 points, and the control compound nocodazole is pinned in column 1 at 25mM, 1:3 dilution, in duplicate, 25mM nocodazole is pinned in column 2. Please note, all concentrations are working concentrations. 5ul of 1pM purified luciferase enzyme is dispensed using the Kalypsys dispenser in column 4. Plates are incubated for 24 hrs at 37 deg C, 5% CO2, and 95% humidity. Then 4ul of the detection reagent Amplite (ABD Bioquest) is added using the Kalypsys dispenser. Plates are incubated for 10 min at ambient room temperature and are then read on the ViewLux (Perkin Elmer) using a clear filter for a luminescent read-out.
# Potency is read from the fitted curve at half-maximal effect.
Structure (SMILES),"activity change, positive = activation [%]",Potency
O=C1CCC/C=C/C[C@@H](CC(=O)N(CCO)Cc2ccccc2)C(=O)NC[C@H](c2ccccc2)O1,0.64,
CSc1ccc(/C=N/NC(=O)c2cccc(Cl)c2)cc1,,10 µM (active)
Cc1ccc(C(=O)NCC(=O)NC2CC2)cc1,4.8,
CC1O[C@H](OC2C(COC3OC(CO)C(O)[C@H](O)C3O)OC(OC3CC[C@]4(C)C(CC[C@@]5(C)[C@@H]4C=C[C@]46OC[C@@]7(CCC(C)(C)C[C@H]74)C(O)C[C@@]56C)C3(C)C)C(O)C2O)C(O)C(O)C1O (stereo partly specified),0.455,
CC1CCN(C(=O)CCNC(=O)c2ccccc2)CC1,19.5,
Cc1ccc(C)c(S(=O)(=O)N2CCN(c3ncnc4sccc34)CC2)c1,-8.28,
Cc1cc(N)n2nc(-c3ccc(C(C)(C)C)cc3)cc2n1,,11.2 µM (active)
CC(=O)N(O)CCCCCNC(=O)CCC(=O)N(O)CCCCCNC(=O)CCC(=O)N(O)CCCCCNC(=O)CCC(=O)O,-0.988,
Cc1ccc(S(=O)(=O)N2CCN(C(=O)CN3C(=O)NC(C)(c4ccc(Cl)cc4)C3=O)CC2)c(C)c1 (stereo unspecified),11.7,
CC[C@]12c3[nH]c4ccc(Cl)cc4c3CCN1C(=O)[C@@H](CC(=O)NCCCOC)C[C@@H]2C(=O)N1CCN(C(=O)c2ccco2)CC1,-3.84,
Cc1c(Cl)cnc(NC(=O)COC(=O)C2CCCC2)c1Cl,-1.21,
O=C(O)/C=C/c1ccc2c(c1)OCCO2,1.53,
Cc1ccc(CNC(=O)Cn2cnc3c(NCc4ccccc4)ncnc32)o1,-1.49,
CCN1C[C@@H]2[C@@H]3C(=O)N(Cc4ccccc4)C(=O)[C@@H]3[C@](Cc3ccccc3)(C(=O)OC)N2C1=NC1CCCCC1,-5.11,
COc1ccc(CCNC(=O)COC(=O)c2ncc(Cl)c(Cl)c2Cl)cc1OC,-3.05,
CCN(CC(=O)NC(C)C)C(=O)c1cc(S(=O)(=O)N2CCCCC2)ccc1N1CCCCC1,-0.998,
C=CCC[C@H](Cc1ccc(F)cc1)C(=O)OC[C@@H](Cc1c[nH]c2ccccc12)NC(=O)[C@H](CC=C)CC(=O)N[C@H](CO)Cc1ccccc1,-2.92,
CC(=O)Nc1ccc(/C=C/C(=O)c2ccccc2)cc1,,15.8 µM (active)
O=C(CSc1ncn[nH]1)Nc1ccc(Br)cc1Br,2.67,
O=C(/C=C/c1ccc2c(c1)OCCO2)c1ccc(O)cc1,,22.4 µM (active)
CCCCNC(=O)C(C)N(CCN(C)C)C(=O)CCCCCN1C(=O)NC(c2ccc(Cl)cc2)C(C(=O)OCc2ccccc2)=C1C (stereo unspecified),-8.52,

Structure (SMILES),"activity change, positive = activation [%]",Potency
Cc1ccc(NC(=O)c2cc(-c3ccccc3O)n[nH]2)cc1C,-0.764,
COc1ccccc1N(CCOc1ccccc1)S(=O)(=O)c1ccccc1,4.72,
O=C(C[C@H]1C[C@H](C(=O)N2CCOCC2)[C@@]2(CCC3CCCC3)c3[nH]c4ccc(Cl)cc4c3CCN2C1=O)NCc1ccco1,-4.21,
O=C(NC(=S)Nc1ccc(Br)cc1F)C1CCCCC1,14.8,
C[C@@H]1CN([C@H](C)CO)C(=O)c2cc(NC(=O)NC3CCCCC3)ccc2O[C@H]1CN(C)S(C)(=O)=O,2.47,
CCOC(=O)C1CCCN(C(=O)CSc2nnc3nc(C)cc(C)n23)C1 (stereo unspecified),2.38,
O=C(N/N=C/c1ccc(Cl)c(Cl)c1)c1ccc2nc[nH]c2c1,13.3,
O=C(CCc1nc2ccccc2c(=O)[nH]1)OCC(=O)c1cccc(Cl)c1,-1.1,
O=C(COC(=O)c1cccc(Cl)c1)NC(=O)NCc1ccccc1,6.37,
O=C1OC[C@@H]2CCCN2C(=O)[C@H](CC(=O)N(CCO)Cc2ccccc2)C/C=C\CC[C@@H]1Cc1ccc(F)cc1,5.47,
COc1ccc2[nH]c3c(c2c1)CCN1C(=O)C(CC(=O)NCc2cccc(C(F)(F)F)c2)C[C@H](C(=O)N2CCOCC2)[C@@]31C (stereo partly specified),-2.15,
COc1ccc2nc3n(c(=O)c2c1)-c1ccc(Cl)cc1C(=O)NC3Cc1ccccc1 (stereo unspecified),-4.22,
COc1ccccc1N(CC(=O)Nc1ccc(C)cc1Cl)S(=O)(=O)c1cccs1,-6.31,
CCn1c(=S)[nH]c2cc(S(=O)(=O)N3CCOCC3)ccc21,-13.9,
Cc1nn(-c2ccccc2)c(C)c1/C=C/C(=O)OC(C)C(N)=O (stereo unspecified),8.78,
CN1C(=O)[C@H]2[C@@H](/C=C/c3ccccc3)N3C(=O)CN(Cc4ccc(-c5ccccc5)cc4)C(=O)[C@@]3(C)[C@H]2C1=O,0.747,
CC[C@@]1(C(=O)OC)N[C@H](CN(C)C(C)=O)[C@@H]2C(=O)N(C)C(=O)[C@@H]21,4.26,
CC[C@]12c3[nH]c4cc(CCC(=O)N(C)C)ccc4c3CCN1C(=O)[C@@H](CC(=O)NCC13CC4CC(CC(C4)C1)C3)C[C@@H]2C(=O)N1CCN(C(=O)C2CC2)CC1,7.54,
Cc1noc(C)c1NC(=O)Nc1ccc2c(c1)C(=O)N([C@H](C)CO)C[C@H](C)[C@@H](CN(C)C(=O)Nc1ccc(C(F)(F)F)cc1)O2,5.39,
O=C(CC1SC(N2CCOCC2)=NC1=O)Nc1ccccc1F (stereo unspecified),-4.02,
